GoLoco inh red: qHTS Assay for Inhibitors of RGS12 GoLoco Motif Activity (Red Fluorophore); Guanine nucleotide-binding protein G(i) subunit alpha-1 (Homo sapiens), P63096; Gai1:RGS12 GoLoco peptide FP, rhodamine, 10 min; Potency, µM (titrated, usually from 61.6 µM), for inactives: top-dose activity, negative = inhibition, actives largely listed as inhibitors; 0.44% of 230,000 active; AID 880, 2007; active means well fitted inhibition curve with a large enough effect, not every such curve was filed as active; inactive means no such curve, though single readings can be large or run the other way; further: potency means the concentration at half of the fitted maximal effect; nearly all actives have a fitted effect of over 30% in size
Tb PGK inh: qHTS Assay to Find Inhibitors of Phosphoglycerate Kinase; PGK/GAPDH coupled, Kinase-Glo luminescence, 60 min; Potency, µM (doses to about 57.5 µM), for inactives: at the top dose activity change, negative = inhibition, most hits filed as inhibitors; 0.043% of 380,000 active; further: potency means the concentration at half of the fitted maximal effect; nearly all actives have a fitted effect of over 60% in size
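Recombinant glycosomal PGK reaction used 1,3-bisphosphoglycerate generated in-well by GAPDH (100nM final) in 100mM TEA pH 7.6, 5mM MgCl2, 0.01% Tween-20. After 60 minutes at room temperature, ATP was read by Kinase-Glo Plus luminescence end-point.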
PI4K2A inh: qHTS for small molecular inhibitors of PI4K2A. 0.13% of 420,000 active. Phosphatidylinositol 4-kinase type 2-alpha (Homo sapiens), Q9BTU6. activity change, negative = inhibition, % at 76.9 µM. purified PI4K2A, ADP-Glo luminescence, 1 h; hits give low values; in the data active means activity change below about -50%; inconclusive means mostly about -30% to -49%;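 further: -100% = wells without enzyme as full effect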
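PI4K2A activity was measured by ADP-Glo luminescence: enzyme (4 ug/mL stock) and phosphatidylinositol (1.2 mM stock) in Tris pH 7.5/MgCl2/EGTA/Triton X-100 buffer were reacted with ATP (300 microM stock) for one hour at ambient temperature.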
KAT2A inh: qHTS Assay for Inhibitors of GCN5L2; Histone acetyltransferase KAT2A (Homo sapiens), Q92830; GCN5L2 HAT assay, ThioGlo1 CoA-SH fluorescence; Potency, µM (doses to about 58.9 µM), inactives show top-dose activity change, negative = inhibition, most hits filed as inhibitors; 0.21% of 390,000 active; AID 504327, 2011; further: potency means the concentration at half of the fitted maximal effect
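Titration-based screen in which CoA formation is detected via maleimide probe ThioGlo1 (50uM) turning fluorescent on thiol reaction; substrates H3(1-25) 75uM and acetyl-CoA 70uM, GCN5L2 20nM, 20 min incubation at room temperature.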
PI5P4Ka inh: qHTS for Inhibitors of phosphatidylinositol 5-phosphate 4-kinase (PI5P4K) | Phosphatidylinositol 5-phosphate 4-kinase type-2 alpha (Homo sapiens), P48426 | 1.2% of 330,000 active | PI5P4Kalpha enzyme, ADP-Glo luminescence, 60 min; hits give low values | max response, % | AID 652105, 2013; active means max response of -50% or lower; inconclusive means between -30% and -50%; inactive means -30% or higher; further: value at the top dose of about 77 µM
Target sequence (P48426 whole entry, looked up): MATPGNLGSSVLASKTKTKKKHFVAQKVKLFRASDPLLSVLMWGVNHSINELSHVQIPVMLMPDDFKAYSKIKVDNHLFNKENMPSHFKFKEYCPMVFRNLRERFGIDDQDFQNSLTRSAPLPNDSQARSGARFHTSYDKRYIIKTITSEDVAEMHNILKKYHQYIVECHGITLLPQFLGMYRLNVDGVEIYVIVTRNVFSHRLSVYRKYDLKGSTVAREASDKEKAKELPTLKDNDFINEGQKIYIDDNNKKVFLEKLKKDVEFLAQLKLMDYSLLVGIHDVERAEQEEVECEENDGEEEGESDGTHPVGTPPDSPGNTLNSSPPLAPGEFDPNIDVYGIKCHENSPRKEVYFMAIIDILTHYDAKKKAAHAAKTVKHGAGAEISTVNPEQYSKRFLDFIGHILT
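ADP-Glo luminescence end-point read after a 60 min room-temperature kinase reaction of PI5P4Kalpha plus substrate, initiated with ATP at 5 microM final. Buffer: 0.038 M HEPES pH 7.4, EGTA, 0.1% CHAPS, 5% DMSO.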
Pin1 inhibitor: qHTS Assay to Find Inhibitors of Pin1; Peptidyl-prolyl cis-trans isomerase NIMA-interacting 1 (Homo sapiens), Q13526; Pin1 FP peptide displacement, HiFluor488, 10 min; Potency, µM (titrated, usually from 115 µM), for inactives: top-dose activity, negative = inhibition, hits mostly inhibitors; 0.009% of 390,000 active; AID 504891, 2011; active means well fitted inhibition curve with a large enough effect in the polarisation, with a control signal flat, not every such curve was filed as active; inconclusive means small, poorly fitted or top-dose-only effect, or effect the other way, or a change in a side signal; inactive means no such curve, though single readings can be large or run the other way; the % refers to the polarisation; further: potency means the concentration at half of the fitted maximal effect
Target sequence (Q13526 whole entry, looked up): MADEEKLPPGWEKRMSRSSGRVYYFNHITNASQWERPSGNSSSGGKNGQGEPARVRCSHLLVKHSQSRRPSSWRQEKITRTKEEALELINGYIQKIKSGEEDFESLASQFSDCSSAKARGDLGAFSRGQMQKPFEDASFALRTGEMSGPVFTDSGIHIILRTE
The depositor's hits bear a star; i = inactive; ? = inconclusive; / = no result shown; [ ] = another dose, or the depositor's remark. This is a sample that favours compounds with a hit; in the whole collection about 1.2% have one here. Unless noted, the call rests on the fitted dose curve; in most records, active means well fitted curve in the direction sought with a large enough effect; inconclusive means small, poorly fitted or top-dose-only effect, or another doubt; inactive means no such curve, though single readings can be large; an effect the other way counts as inactive or inconclusive. Unless noted, on the % scale 0 is the no-effect control and ±100 the full control effect.

SMILES	GoLoco inh red	Tb PGK inh	PI4K2A inh	KAT2A inh	PI5P4Ka inh	Pin1 inhibitor
CCOC(=O)C1CCCN(C(=O)CSc2ccc(Br)cc2)C1 (stereo unspecified)	3%	i	-2	-13%	-54*	0%
COc1ccc(NC(=O)CN(C)C(=O)C(NC(=O)c2ccco2)C(C)C)cc1 (stereo unspecified)	/	5%	-1	-18%	-6	0%
O=C(NCc1cccc(CNC(=O)C(=O)NCc2ccco2)c1)C(=O)NCc1ccco1	1%	?	?	-9%	-53*	9%
CCOc1ccc2c(c1)c(=O)c(C(=O)c1ccccc1)cn2Cc1ccccc1F	/	3%	-5	-1%	/	?
COc1ccc(C(=O)C2(C(=O)Nc3cc(C)cc(C)c3)CC(c3ccccc3C(F)(F)F)=NO2)cc1 (stereo unspecified)	/	/	-8	/	/	/
CCOC(=O)/C(C#N)=N/Nc1ccc(S(=O)(=O)N2CCc3ccccc32)cc1	6%	-5%	0	-11%	1	5%
COc1ccc(/C=N/Nc2nc(C(=O)O)cs2)cc1	/	-18%	1	-9%	-63*	-16%
Cc1ccc(C(=O)CSc2nnc(-c3ccco3)n2C)cc1	4%	i	-1	-3%	-56*	-1%
Cc1[nH][nH]c(=O)c1C(c1ccc(-c2ccc(C(=O)O)cc2)o1)c1c(C)[nH][nH]c1=O	-15%	-4%	-55*	?	?	-11%
O=C1CCNc2c(Cl)cccc21	4.5µM*	-3%	1	-8%	3	-15%
Cc1ccc(Cl)cc1N1CCN(C(=O)c2cc3ccc4cccnc4c3[nH]2)CC1	/	-3%	-76*	-1%	/	9%
Cn1nnc(NC(=O)c2ccc([N+](=O)[O-])cc2Cl)n1	13%	i	3	-3%	-12	4%
O=c1nc2s/c(=C\c3ccco3)c(=O)n2nc1Cc1ccc(F)cc1	18%	?	?	?	-56*	/
CCCCC(CC)C1OCC(C[N+]2(C)CCOCC2)O1 (stereo unspecified)	10µM*	-4%	3	1%	-4	6%
O=S(=O)(c1cccc(-c2n[nH]c(=S)o2)c1)N1CCOCC1	-8%	i	-22	-7%	-73*	?
Cc1ccc(S(=O)(=O)Nc2ccccc2)cc1[N+](=O)[O-]	/	-10%	4	/	0	-5%
CC(C)c1onc(-c2c(Cl)cccc2Cl)c1COc1ccc(/C=C/c2cccc(C(=O)O)c2)c(Cl)c1	/	/	/	13µM*	/	/
Cc1ccc(-c2nc(N)s[n+]2-c2ccccc2)cc1	3.5µM*	-3%	-6	6.3µM*	-80*	7%
O=C(O)c1ccc2c(c1)S(=O)(=O)c1ccccc1C2=O	/	/	0	0%	-74*	2%
C[n+]1ccccc1/C=N\O	3%[21.6 µM]	/	/	-9%[21.4 µM]	/	/
COc1cccc(/C=C2/NC(=O)N(CC(=O)Nc3ccc(C)cc3)C2=O)c1OCc1cccc(C(=O)O)c1	/	-18%	-9	-26%	-26	/
O=C(c1ccco1)N1N=C(c2cccs2)CC1c1ccc(F)cc1 (stereo unspecified)	79%	i	6	-10%	-2	2%
COc1cc(C2C(C#N)=C(N)OC3=C2C(=O)CC(C)(C)C3)cc2c1OCO2 (stereo unspecified)	/	1%	-4	/	-59*	?
Cc1ccc(C(C)C)c(OCC#CCN2CCOCC2)c1	/	-3%	4	-21%	1	-4%
CCOCCCNC(=O)C(c1ccc(OC)cc1)N(Cc1cccs1)C(=O)c1ccc(NC(C)=O)cc1 (stereo unspecified)	/	-6%	3	-3%	/	0%
SMILES	GoLoco inh red	Tb PGK inh	PI4K2A inh	KAT2A inh	PI5P4Ka inh	Pin1 inhibitor
O=C(O)/C=C\C(=O)NC1CCCCC1	3%	0%	3	-4%	-1	-4%
CC(C)c1ccc(/C=C/c2[nH]c(=O)[nH]c(=O)c2[N+](=O)[O-])cc1	/	-11%	-11	0%	-57*	-3%
Cn1nc(-c2ccccn2)nc2c(=O)n(C)c(=O)nc1-2	-6%	?	-63*	-5%	-6	/
Cc1nn(C)cc1/C=N/NC(=O)C(C)(C)Oc1ccc(Cl)cc1	-8%	-9%	3	2%	/	0%
CCN1CCN(C(=O)/C=C/c2ccc(F)cc2)CC1	/	-1%	-1	/	-6	-5%
O=C(O)c1ccccc1-c1c2cc(I)c(=O)c(I)c-2oc2c(I)c(O)c(I)cc12	/	?	?	11µM*	-99*	?
Cc1ccc(C2CC(C(F)F)n3ncc(C(=O)Nc4cnn(Cc5ccccc5C)c4)c3N2)cc1 (stereo unspecified)	/	-6%	0	-2%	-4	-1%
Fc1ccc(Nc2cncc(-c3ccsc3)c2)cc1Cl	/	/	-50*	/	-22	/
CC(C)c1ccc(Nc2n[nH]c(=S)s2)cc1	/	/	0	/	-65*	/
CSc1nc(=S)c2[nH]c(=S)[nH]c2[nH]1	-27%	-8%	-6	3.2µM*	-87*	-21%
Cc1ccccc1C(=O)NCC(=O)N1CCN(c2ccccn2)CC1	/	1%	-5	0%	-7	-5%
Cc1cccc(C)c1-n1nnnc1C1(C)CCC(=O)N1Cc1ccc(F)cc1 (stereo unspecified)	/	/	1	/	-1	/
NC(=O)C1CCN(c2ncc(-c3ccc4c(c3)OC(F)(F)O4)s2)CC1	/	/	/	/	/	1%
Cc1ccccc1NC(=O)c1c(O)c2cccc3c2n(c1=O)CC3	3%	/	/	-4%	/	/
COc1ccc(NC(=O)N2CCc3ccccc32)cc1	15%	?	-54*	-2%	?	-2%

Screening results: PubChem BioAssay, National Center for Advancing Translational Sciences (NCATS)
